The campaign covered roughly 5,500 compounds. About 2,000 (36%) were called active. Roughly 18% stayed inconclusive and do not appear here. Some of the results follow. Values without a mark were called inactive. Rule as the data show it: active = normalized growth mostly below about 0.91 (no sharp cut-off); inconclusive = no clear call, values can overlap the other calls; inactive = mostly above about 0.92.
Test: chemical genetic growth profiling, strain panel (AID 1159580);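 also: tested at 20 µM; growth read once vehicle control cultures reached saturation at 30 °C; 1 = growth at the plate median or of vehicle wells; lower values mean less growth of the strain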
Conditions: growth OD

`CC1CC2C3CC(F)C4=CC(=O)C=CC4(C)C3(F)C(O)CC2(C)C1C(=O)COC(=O)C(C)(C)C` (stereo not given) gave a normalized growth (S. cerevisiae deletion strains, locus YBR021W, strain FUR4, active compounds read low) of 0.903, a normalized growth (S. cerevisiae deletion strains, locus YBR229C, strain ROT2, active compounds read low) of 0.997 and a normalized growth (S. cerevisiae deletion strains, locus YCL029C, strain bik1, active compounds read low) of 1.05. For the same compound, the normalized growth (S. cerevisiae deletion strains, locus YDL035C, strain GPR1, active compounds read low) was 0.871, the normalized growth (S. cerevisiae deletion strains, locus YDL074C, strain BRE1, active compounds read low) was 0.879 and the normalized growth (S. cerevisiae deletion strains, locus YDL101C, strain DUN1, active compounds read low) was 1.01. For the same compound, the normalized growth (S. cerevisiae deletion strains, locus YDL134C, strain PPH21, active compounds read low) was 0.873 (active), the normalized growth (S. cerevisiae deletion strains, locus YDL185W, strain tfp1, active compounds read low) was 1.01 and the normalized growth (S. cerevisiae deletion strains, locus YDL192W, strain arf1, active compounds read low) was 0.997. It also gave a normalized growth (S. cerevisiae deletion strains, locus YDR101C, strain arx1, active compounds read low) of 1.02, a normalized growth (S. cerevisiae deletion strains, locus YDR150W, strain NUM1, active compounds read low) of 0.977 and a normalized growth (S. cerevisiae deletion strains, locus YDR162C, strain NBP2, active compounds read low) of 0.867. For the same compound, the normalized growth (S. cerevisiae deletion strains, locus YDR318W, strain mcm21, active compounds read low) was 1.01, the normalized growth (S. cerevisiae deletion strains, locus YDR388W, active compounds read low) was 1.04 and the normalized growth (S. cerevisiae deletion strains, locus YDR502C, strain sam2, active compounds read low) was 1.02. The normalized growth (S. cerevisiae deletion strains, locus YEL061C, strain CIN8, active compounds read low) was 0.973, the normalized growth (S. cerevisiae deletion strains, locus YER110C, active compounds read low) was 1.04 and the normalized growth (S. cerevisiae deletion strains, locus YER155C, strain BEM2, active compounds read low) was 1.04. For the same compound, the normalized growth (S. cerevisiae deletion strains, locus YER167W, strain BCK2, active compounds read low) was 0.992, the normalized growth (S. cerevisiae deletion strains, locus YGL078C, strain dbp3, active compounds read low) was 1.02 and the normalized growth (S. cerevisiae deletion strains, locus YGL086W, strain mad1, active compounds read low) was 0.96. The normalized growth (S. cerevisiae deletion strains, locus YGL248W, strain PDE1, active compounds read low) was 0.927, the normalized growth (S. cerevisiae deletion strains, locus YGR078C, strain PAC10, active compounds read low) was 0.92 and the normalized growth (S. cerevisiae deletion strains, locus YGR135W, strain pre9, active compounds read low) was 0.957. It also gave a normalized growth (S. cerevisiae deletion strains, locus YGR252W, strain gcn5, active compounds read low) of 0.849, a normalized growth (S. cerevisiae deletion strains, locus YHR030C, strain SLT2, active compounds read low) of 0.989 and a normalized growth (S. cerevisiae deletion strains, locus YHR079C, strain IRE1 (second series), active compounds read low) of 1.03. It also gave a normalized growth (S. cerevisiae deletion strains, locus YHR094C, strain hxt1, active compounds read low) of 1.04, a normalized growth (S. cerevisiae deletion strains, locus YHR129C, strain ARP1, active compounds read low) of 0.964 and a normalized growth (S. cerevisiae deletion strains, locus YHR200W, strain rpn10, active compounds read low) of 1.01. For the same compound, the normalized growth (S. cerevisiae deletion strains, locus YIL066C, strain RNR3, active compounds read low) was 0.852 (active), the normalized growth (S. cerevisiae deletion strains, locus YIL073C, strain SPO22, active compounds read low) was 0.954 and the normalized growth (S. cerevisiae deletion strains, locus YIL125W, strain kgd1, active compounds read low) was 1.02. It also gave a normalized growth (S. cerevisiae deletion strains, locus YIR030C, strain dcg1, active compounds read low) of 1.03, a normalized growth (S. cerevisiae deletion strains, locus YJL095W, strain BCK1, active compounds read low) of 0.989 and a normalized growth (S. cerevisiae deletion strains, locus YJL134W, strain LCB3, active compounds read low) of 1.01. For the same compound, the normalized growth (S. cerevisiae deletion strains, locus YJL168C, strain set2, active compounds read low) was 1.01, the normalized growth (S. cerevisiae deletion strains, locus YJL187C, strain SWE1 (second series), active compounds read low) was 0.934 and the normalized growth (S. cerevisiae deletion strains, locus YJR043C, strain POL32, active compounds read low) was 0.892. It also gave a normalized growth (S. cerevisiae deletion strains, locus YKL009W, strain mrt4, active compounds read low) of 1.03, a normalized growth (S. cerevisiae deletion strains, locus YKL068W, active compounds read low) of 1.02 and a normalized growth (S. cerevisiae deletion strains, locus YKL085W, strain MDH1 (second series), active compounds read low) of 1.01. For the same compound, the normalized growth (S. cerevisiae deletion strains, locus YKL085W, strain MDH1, active compounds read low) was 1.01, the normalized growth (S. cerevisiae deletion strains, locus YKR001C, strain vps1, active compounds read low) was 0.987 and the normalized growth (S. cerevisiae deletion strains, locus YLR039C, strain RIC1, active compounds read low) was 0.804. The normalized growth (S. cerevisiae deletion strains, locus YLR058C, strain SHM2, active compounds read low) was 0.981, the normalized growth (S. cerevisiae deletion strains, locus YLR102C, strain apc9, active compounds read low) was 1.03 and the normalized growth (S. cerevisiae deletion strains, locus YLR262C, strain YPT6, active compounds read low) was 0.872. The normalized growth (S. cerevisiae deletion strains, locus YLR268W, strain sec22, active compounds read low) was 0.985, the normalized growth (S. cerevisiae deletion strains, locus YLR330W, strain CHS5, active compounds read low) was 0.967 and the normalized growth (S. cerevisiae deletion strains, locus YLR342W, strain FKS1 (second series), active compounds read low) was 0.758 (active). For the same compound, the normalized growth (S. cerevisiae deletion strains, locus YLR371W, strain rom2, active compounds read low) was 1.03, the normalized growth (S. cerevisiae deletion strains, locus YLR418C, strain cdc73, active compounds read low) was 0.953 and the normalized growth (S. cerevisiae deletion strains, locus YML016C, strain PPZ1, active compounds read low) was 0.951. The normalized growth (S. cerevisiae deletion strains, locus YML032C, strain rad52, active compounds read low) was 1.03, the normalized growth (S. cerevisiae deletion strains, locus YML124C, strain tub3, active compounds read low) was 1.02 and the normalized growth (S. cerevisiae deletion strains, locus YMR078C, strain ctf18, active compounds read low) was 1.04. The normalized growth (S. cerevisiae deletion strains, locus YMR223W, strain ubp8, active compounds read low) was 0.965, the normalized growth (S. cerevisiae deletion strains, locus YMR307W, strain GAS1, active compounds read low) was 0.922 and the normalized growth (S. cerevisiae deletion strains, locus YNL067W, strain RPL9B, active compounds read low) was 0.989. For the same compound, the normalized growth (S. cerevisiae deletion strains, locus YNL128W, strain TEP1, active compounds read low) was 0.908, the normalized growth (S. cerevisiae deletion strains, locus YNL233W, strain BNI4, active compounds read low) was 0.919 and the normalized growth (S. cerevisiae deletion strains, locus YNL250W, strain rad50, active compounds read low) was 1.01. For the same compound, the normalized growth (S. cerevisiae deletion strains, locus YNL271C, strain bni1, active compounds read low) was 1.02, the normalized growth (S. cerevisiae deletion strains, locus YNL298W, strain CLA4, active compounds read low) was 1.01 and the normalized growth (S. cerevisiae deletion strains, locus YNL307C, strain MCK1, active compounds read low) was 1.03. The normalized growth (S. cerevisiae deletion strains, locus YNL322C, strain KRE1, active compounds read low) was 0.984, the normalized growth (S. cerevisiae deletion strains, locus YNR052C, strain pop2, active compounds read low) was 1.01 and the normalized growth (S. cerevisiae deletion strains, locus YOL006C, strain TOP1, active compounds read low) was 0.509 (active). The normalized growth (S. cerevisiae deletion strains, locus YOL012C, strain htz1) was 1.01, the normalized growth (S. cerevisiae deletion strains, locus YOL147C, strain pex11, active compounds read low) was 1.03 and the normalized growth (S. cerevisiae deletion strains, locus YOR061W, strain CKA2, active compounds read low) was 0.878 (active). For the same compound, the normalized growth (S. cerevisiae deletion strains, locus YOR069W, strain VPS5, active compounds read low) was 0.991, the normalized growth (S. cerevisiae deletion strains, locus YOR136W, strain idh2, active compounds read low) was 1.02 and the normalized growth (S. cerevisiae deletion strains, locus YOR144C, strain elg1, active compounds read low) was 1.03. The normalized growth (S. cerevisiae deletion strains, locus YOR184W, strain ser1, active compounds read low) was 0.974, the normalized growth (S. cerevisiae deletion strains, locus YOR316C, strain cot1, active compounds read low) was 1.03 and the normalized growth (S. cerevisiae deletion strains, locus YPL055C, strain LGE1, active compounds read low) was 0.843. It also gave a normalized growth (S. cerevisiae deletion strains, locus YPL241C, strain CIN2, active compounds read low) of 0.992, a normalized growth (S. cerevisiae deletion strains, locus YPR119W, strain clb2, active compounds read low) of 1.03 and a normalized growth (S. cerevisiae deletion strains, locus YPR141C, strain kar3, active compounds read low) of 1.02. It also gave a normalized growth (S. cerevisiae deletion strains, locus YPR163C, strain tif3, active compounds read low) of 1.03, a normalized growth (S. cerevisiae deletion strains, locus YPR167C, strain met16, active compounds read low) of 1.01 and a normalized growth (S. cerevisiae deletion strains, strain wtn01, active compounds read low) of 0.983. The normalized growth (S. cerevisiae strains, strain wild type, active compounds read low) was 0.876 (active).
